The test system of test [1] is Zika virus NS2B-NS3 protease (linked construct). The experiment in a line: Primary screen NINDS Rhodamine qHTS for Zika virus inhibitors (AID 1347160). Also: nearly all actives have a fitted effect of over 55% in size. Also: potency is read from the fitted curve at half-maximal effect. The method, boiled down: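 Percent inhibition, normalized to uninhibited and enzyme-free controls, is fitted to a 4-parameter Hill equation. Fluorescence change comes from a 15-min cleavage of 1.5 microM bis-peptide Rhodamine110 substrate by 25 nM linked NS2B-NS3 at room temperature.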

Test [2] can be described thus: SDT Cancer Cell Toxicity qHTS against the NCATS CANVASS Library (AID 1347365). Also: nearly all actives have a fitted effect of over 60% in size. Also: potency is read from the fitted curve at half-maximal effect.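 As to activity change, negative = cytotoxicity: SDT canine glioma cells 500 per well in 1536 well plates; series mostly up to about 46 µM; % is scaled to controls: 0 for no effect and ±100 for the full control effect.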 The method, boiled down: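 Dispense 500 SDT cells per well; pin-transfer compounds; incubate 72 hr at 37C, 5% CO2, 95% RH; add CellTiterGlo and read luminescence.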
Test [3] in a line: Vero-766 cells viability qHTS against the NCATS CANVASS Library: Counterscreen for Zika virus inhibition assay (AID 1347394). Also: nearly all actives have a fitted effect of over 60% in size. Also: potency is read from the fitted curve at half-maximal effect. As to activity change, negative = cytotoxic: series mostly up to about 46 µM; % is scaled to controls: 0 for no effect and ±100 for the full control effect. In a few lines:
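Vero 766, no virus; 1000 cells/well; o/n attach; cpd 11-pt; 72 h, 37C, 5% CO2; CTG luminescence; cell-free media wells = 100% inhibition.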

The nature of test [4]: HEK-293 Cancer Cell Toxicity qHTS against the NCATS CANVASS Library (AID 1347355). Also: nearly all actives have a fitted effect of over 65% in size. Also: potency is read from the fitted curve at half-maximal effect. As to activity change, negative = cytotoxicity: series mostly up to about 46 µM; % is scaled to controls: 0 for no effect and ±100 for the full control effect. As to outcome: series mostly up to about 46 µM. The method, boiled down: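 qHTS cytotoxicity: compounds tested in 11 concentrations on 1000 seeded cells per well over 72 h; bortezomib served as control; signal from CellTiter-Glo luminescence.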
Test [5] is described as follows: qHTS for Hypoxia signaling pathway (HIF-1) antagonists against the NCATS CANVASS Library (AID 1347374). Also: nearly all actives have a fitted effect of over 60% in size. Also: potency is read from the fitted curve at half-maximal effect.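 As to activity change, negative = inhibition: HRE-bla ME-180 cells stimulated with cobalt chloride to stabilize HIF-1alpha; series mostly up to about 38 µM; % is scaled to controls: 0 for no effect and ±100 for the full control effect.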 The method, boiled down: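 HRE-bla ME-180 cells (2,000/well, 0.5% dialyzed FBS) were pre-incubated 5 h, then given an 11-point compound series plus CoCl2 (60 uM solution as added) for 17 h at 37C. CCF4 β-lactamase read (ex 405, em 460/530 nm) after 2 h at RT.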

Test [6] is described as follows: A2780 Cisplatin Sensitive Ovarian Cancer Cell Toxicity qHTS against the NCATS CANVASS Library (AID 1347353). Also: nearly all actives have a fitted effect of over 60% in size. Also: potency is read from the fitted curve at half-maximal effect. The method, boiled down:
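Seventy-two-hour exposure of cisplatin-sensitive A2780 ovarian cells to an 11-concentration qHTS series; cytotoxicity is inferred from loss of ATPLite luminescence. Bortezomib titration served as positive control.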

Test [7] in a line: Panc-1005 Cancer Cell Toxicity qHTS against the NCATS CANVASS Library (AID 1347349). Also: nearly all actives have a fitted effect of over 60% in size. Also: potency is read from the fitted curve at half-maximal effect. The method, boiled down: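 Viability was assessed by adding CellTiter-Glo reagent to treated cultures and reading luminescence after 15min at room temperature. Treatment lasted 72 h at 37 degrees C/5% CO2, using an 11-point series on 1000 cells/well.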
Test [8] in a line: qHTS for Activators of p53 Stress Response Pathway screened against the NCATS CANVASS Library (AID 1347388). Also: potency is read from the fitted curve at half-maximal effect. As to activation: 0% is about no effect. The method, boiled down: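 p53RE-bla HCT-116 cells (4000/well) were pre-incubated for 5 h, then treated with compound (11 points) for 16 h at 37C. After 2 h with CCF4, the 460/530 nm ratio gave reporter activation; CellTiter-Glo measured viability.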
The nature of test [9]: DH5-alpha competent E. coli microbial cell viability qHTS against the NCATS CANVASS Library (AID 1347377). As to viability signal change, negative = cytotoxic: 0% is about no effect. To be noted: outcome: dose series up to 46.1 µM unless noted. In a few lines:
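Cell viability of competent DH5-alpha E. coli is scored from ATP content by luminescence. Cells sit overnight at 37C with compound across an 11-point concentration series.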

Test [10] deals with Zika virus NS2B-NS3 protease (linked). The experiment in a line: 384 well plate NINDS AMC confirmatory qHTS for Zika virus inhibitors (AID 1347163). Also: potency is read from the fitted curve at half-maximal effect; nearly all actives have a fitted effect of over 50% in size. In a few lines:
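Linked protease 5/30/60 nM final; cpds up to 1 mM final, ~15 min preinc. Substrate Ac-VKTGKR-AMC 30 microM final. RT, dark, 25 min; FI ex 355/em 460; normalized to no-enzyme/no-inhibitor ctrls.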

For test [11], the system named is Zika virus NS2B-NS3 protease (linked construct). The test can be described thus: 384 well plate NINDS Rhodamine confirmatory qHTS for Zika virus inhibitors (AID 1347164).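 Also: fluorescence from protease cleavage of Ac-LKRR-rhodamine 110 substrate; top concentration of the series differs between compounds; plate controls were no-inhibitor control for no effect and no-enzyme control for full effect; nearly all actives have a fitted effect of over 65% in size.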 In a few lines:
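Enzyme (final 5/30/60 nM) + cpd (DMSO), ~15 min; add Ac-LKRR-Rd 10 microM final; 25 min RT, dark; FI ex 485/em 538; normalized to no-enzyme, no-inhibitor ctrls; aprotinin intraplate ctrl.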

A short description of test [12]: qHTS to identify inhibitors of the type 1 interferon - major histocompatibility complex class I in skeletal muscle: primary screen against the NCATS Mechanism Interrogation Plate v5.0 (MIPE) Libary (AID 1347411).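 Also: plate controls were vehicle for no effect and reference inhibitor for full effect; nearly all actives have a fitted effect of over 65% in size.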 The method, boiled down: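 Cells were genome-edited human myoblasts carrying a HiBit tag on endogenous HLA-B. They were treated with IFN-beta (4.0 ng/ml) and titrated compounds (top 46 uM) for 24 hrs before lytic HiBiT detection.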

Each structure is given as a SMILES string. Inconclusive results are not listed. Unmarked numbers belong to inactive results. Active and inactive are the calls of the source. Calls follow the shape of the dose curve; as a rule, active = well fitted curve in the direction sought with a large enough effect; inconclusive = small, poorly fitted or top-dose-only effect, or another doubt; inactive = no such curve, though single readings can be large; an effect the other way counts as inactive or inconclusive. Bridge positions count the residues as written; N and C are the ends. Square brackets hold non-standard residues; d marks the D form. Side chains are listed from the residue outwards. Peptide text beside a SMILES is read from it. * marks the point of attachment. Phg(4-OMe) = COc1ccc([C@H](N)C(=O)O)cc1; d(aIle) = CC[C@H](C)[C@@H](N)C(=O)O; d(aThr) = C[C@@H](O)[C@@H](N)C(=O)O; NMeF = CN[C@@H](Cc1ccccc1)C(=O)O; Isobutyryl = CC(C)C(=O)*

Take `C=CC(CCCCC)C1C(=O)NC(=O)C1C(=O)C1C(/C=C/C)C=CC2CC(C(=O)O)CC(C)C21` (stereo not drawn): the Potency is 3.92 µM (active) in [1] and 23.4 µM (active) in test [3]. For the same molecule, the Potency result in test [2] is “inactive”.

On to `C=C1CC[C@@H](O[C@H]2C[C@@](O)([C@H](C)NC(=O)c3[nH]c(C)c(Cl)c3Cl)[C@H](O)[C@@H](C)O2)[C@@H]2C=C[C@H](C)C(/C(O)=C3/C(=O)[C@H](C(C)C)N([C@@H]4O[C@H](C)[C@H](OC(N)=O)[C@H](OC(C)=O)[C@@H]4OC)C3=O)[C@@H]12` (stereo partly drawn), for which the Potency in [1] was 15.6 µM (active). The Potency result in [4] and in test [2] was “inactive” throughout.

On to `C[C@]12CCC[C@](C)(C(=O)O)[C@@H]1CC[C@@]1(C)c3cocc3CC[C@H]21`, for which the Potency in test [1] is 15.6 µM (active). The Potency entry in [4], in test [5] and in test [3] was “inactive” each time.

Take `CCC(=O)CCCCC[C@@H]1NC(=O)[C@H]2CCCCN2C(=O)[C@H](C(C)C)NC(=O)[C@H](Cc2cn(OC)c3ccccc23)NC1=O`: the Potency in test [1] was 13.9 µM (active); in test [6] it was 5.26 µM (active); in test [3], 5.88 µM (active). Besides, the Potency entry in test [5] is “inactive”.

With `CC(=O)Oc1cc2c(c(OC(C)=O)c1C1CCc3cc(Cl)c(Cl)n31)C(=O)n1c-2cc(Cl)c1Cl` (stereo not drawn), the Potency is 3.92 µM (active) in [1]; 6.68 µM (active) in test [7]; 11.8 µM (active) in test [6]; 16.6 µM (active) in test [4]; 3.34 µM (active) in test [5]; 9.33 µM (active) in test [3].

As to `O[C@H]1c2ccccc2-c2c3c(cc4c2[C@@H]1NCC4)OCO3`, the Potency in test [1] is 49.3 µM (active); in [6] it was 11.8 µM (active); in test [5], 18.8 µM (active); in test [8], 13.2 µM (active); in test [3], 20.9 µM (active).

With `COc1cc(C2OCC3C(c4ccc(O)c(OC)c4)OCC23)ccc1O` (stereo not drawn), the Potency result in test [1] was “inactive”. Besides, the activity change, negative = cytotoxicity in test [7] was -5.51% [at 7.64 µM]; in [2], 2.04% [at 9.19 µM]. For the same molecule, the outcome in [6] and in test [9] was “inactive [at 9.19 µM]” in each case.

Regarding `C/C(=C\CC[C@@H](C)[C@H]1CC[C@]2(C)C3=CCC4C(C)(C)[C@@H](O)C[C@@H](O)[C@]4(C)C3[C@H](O)C[C@@]12C)CO` (stereo partly drawn), the Potency in test [1] is 19.6 µM (active); in test [5], 14.9 µM (active). In test [2], the Potency result is “inactive”.

Take `COc1cc2c(cc1OC)[C@@H](c1ccc3c(c1)OCO3)C(C)C(C)C2=O` (stereo partly drawn): the Potency entry in [1], in test [2] and in [3] was “inactive” throughout.

Consider `C=CC(CCCCC)C1C(=O)NC(=O)C1C(=O)C1C2C(C)CC(C(=O)O)CC2CC1(O)C(=O)/C=C/C` (stereo not drawn), for which the figures for the Potency in test [1] and in test [5] were 6.21 µM (active) and 8.38 µM (active), respectively. For the same molecule, the Potency result in test [7], in test [4] and in [3] was “inactive” in each case.

On to `CC(C)=CC[C@H]1C[C@@]2(CC=C(C)C)C(=O)[C@](CC=C(C)C)(C(=O)C(C(=O)c3ccccc3)=C2O)C1(C)C`, for which the Potency in test [1] was 4.4 µM (active); in test [7], 13.3 µM (active); in test [6], 14.8 µM (active); in test [4], 23.5 µM (active); in test [5] it was 5.94 µM (active). In test [8], the Potency entry is “inactive”.

Turning to `C/C=C(/C)c1cc(O)c(C)c2c1Oc1cc(O)cc(C)c1C(=O)O2`, the Potency in test [1] was 24.7 µM (active). For the same molecule, the Potency result in [7], in [6] and in test [4] was “inactive” throughout.

`CO[C@H]1[C@@H](OC(=O)/C(C)=C\[C@@H]2O[C@@H]2[C@H]2O[C@H]2C)[C@H](O)[C@H](OCC23C[C@@H]4[C@H](C)CC[C@H]4C4(C=O)CC2C=C(C(C)C)C34C(=O)O)O[C@@H]1C` (stereo partly drawn): in test [1], the Potency is 22 µM (active). Besides, the molecule was classed as inactive in [9].

Consider `CC[C@H](C)[C@H]1NC(=O)[C@@H](NC(=O)C(C)C)[C@@H](C)OC(=O)[C@H](COC(=O)CNC(C)=O)NC(=O)[C@@H]([C@@H](C)O)NC(=O)[C@H](Cc2ccccc2)N(C)C(=O)[C@H](c2ccc(OC)cc2)NC1=O` (Isobutyryl-T[d(aIle)][Phg(4-OMe)][NMeF][d(aThr)]S([Gly-Ac]); ester 1-C), for which the Potency entry in test [1], in test [4], in test [2], in test [5] and in [3] was “inactive” in each case.

As for `CN1CC[C@]2(c3cccc4c3N[C@H]3N(C)CC[C@@]43[C@]34CCN(C)[C@H]3Nc3ccccc34)c3ccccc3N[C@H]12`, the Potency entry in [1] is “inactive”. For the same molecule, the Potency in test [7] is 21.1 µM (active); in test [4] it was 7.43 µM (active); in test [2], 4.18 µM (active). The molecule was classed as inactive in test [9].

`CC(C)[C@]12CC[C@@]3(C)[C@H](C)CC[C@H](O)[C@@]3(CC1)c1cc3c(cc12)[nH]c1ccccc13`: the Potency in [1] was 27.7 µM (active). The Potency result in test [5] and in test [8] was “inactive” each time. For the same molecule, the result in [9] was inactive.

On to `CO/C=C/C(=O)c1cc2cnc3c(N)cc(=NC(=O)C(C)C)c([nH]1)c23`, for which the Potency in [1] is 17.5 µM (active); in [6] it was 0.0296 µM (active); in [2], 0.372 µM (active).

On to `C[C@@]12CCC[C@@](C)(C(=O)O)[C@H]1C[C@@H](O)[C@@]13C[C@@H](CC[C@@H]21)[C@](C)(O)C3`, for which the Potency result in [7], in test [6] and in test [3] was “inactive” each time.

Take `CC1c2cccc(O)c2C(O)=C2C(=O)C3(O)C(O)=C(C(N)=O)C(=O)C(N(C)C)C3C(O)C21` (stereo not drawn): the Potency in test [10] is 282 µM (active). Further, the Potency entry in test [11] and in test [12] was “inactive” each time.

With `[C-]#[N+][C@@]12C(=O)[C@@H]3[C@@H](O[C@@]4(C(=O)N(C)c5cccc1c54)C3(C)C)C(=O)[C@@]2(C)C=C`, the Potency entry in test [7], in [6], in [8] and in test [3] was “inactive” each time.

As to `COc1ccc([C@@H]2CC(=O)c3c(cc(O)c(C/C=C(\C)CCC=C(C)C)c3O)O2)cc1`, the Potency in test [1] is 7.2 µM (active). In addition, the values for the activity change, negative = cytotoxicity in [4] and in test [2] were -14.6% [at 9.19 µM] and 0.771% [at 9.19 µM], respectively. In addition, the activity change, negative = inhibition in test [5] was 8.62% [at 7.64 µM]. For the same molecule, in test [9], the viability signal change, negative = cytotoxic is 8.04% [at 9.19 µM]. Further, the activation in test [8] is 21.1% [at 9.19 µM]. Moreover, the activity change, negative = cytotoxic in [3] was -18.7% [at 9.19 µM].

For the molecule `C=C[C@@]1(C)CC[C@@H]([C@H](C)C(C)=O)O1`, the Potency result in test [7], in test [6], in [4], in [5], in test [8] and in [3] was “inactive” throughout.

For `C/C(=C\[C@H](C)C(=O)CCCC1CC(=O)NC(=O)C1)[C@@H]1OC(=O)/C=C/CC/C=C/[C@H](O)[C@@H](O)[C@@H]1C`, the Potency was 49.3 µM (active) in test [1], 0.372 µM (active) in test [6] and 0.662 µM (active) in test [4]. The result in test [9] was inactive. For the same molecule, the Potency result in test [3] is “inactive”.

For the origin of these results see PubChem BioAssay (NCATS).
